# According to PubChem BioAssay (NCI):
# About 83,000 compounds went through this panel and 20% of them were active in at least one assay; those are over-represented in the sample as a whole.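 Plates (96-well) were seeded with cells, treated with compound at one concentration, and incubated for 48 hours before percent growth was determined.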 Values without a mark were called inactive. Active and inactive are the calls of the source.
# Tested on: SW-620 colon
# Test: NCI-60 one-dose screen, 48 h (100 = growth as untreated, 0 = no growth, -100 = all killed)
# Conditions: 10 µM unless noted
# Description: Growth inhibition of the SW-620 human tumor cell line is measured as a screen for anti-cancer activity. Cells are grown in 96 well plates and exposed to the test compound for 48 hours. Compounds are tested at a single concentration, which is 10^-5 M for most compounds. The reported endpoint is percent growth (GI% or GIPRCNT), where numbers from 0 - 100% represent growth inhibition, and numbers from -100% - 0 represent cell death. For example, a value of 40 represents 60% growth inhibition. A value of 0 means no net growth occurred over the course of the experiment. A value of -40 indicates 40% of cells at the beginning of the experiment died by the end of the experiment. A value of -100 means all cells are dead at the end of the experiment.
# NCI-60 Human Tumor Cell Lines Screen was performed using the standard one-dose NCI protocol, which is described in more detail at https://dtp.cancer.gov/discovery_development/nci-60/default.htm.
# Compounds with GIPRCNT values below 10 were considered active. Activity score was based on GIPRCNT using the following formula: […]
# Score is 0 for GIPRCNT values of 100 or above, 50 for GIPRCNT values of 0, and 100 for GIPRCNT values of -100.
row,Compound,growth
1,CC(=O)OC[C@@]1(C)C2CC[C@]3(C)C(CC=C4C5CC(C)(C)CC[C@]5(C(=O)Nc5ccc(Br)cc5)CC[C@]43C)[C@@]2(C)C[C@@H](OC(C)=O)[C@@H]1OC(C)=O (stereo not given in full),39.9%
2,O=C1Nc2ccc([N+](=O)[O-])cc2C1=Nc1ccccc1,102%
3,CCCCCCCCOc1cccc(S(=O)(=O)Nc2ccc(C)cc2C(=O)O)c1,96.5%
4,O=c1oc2ccccc2cc1-c1csc(N=Nc2c(O)[nH]c3ccc(Cl)cc23)n1,109%
5,CC1(c2cc3cc(Cl)ccc3oc2=O)NC(=O)c2c(/C=C/C(=O)OC3CC4CCC3(C)C4(C)C)cccc2N1 (stereo not given),73%
6,CC(C)CSc1nc(NCCc2c[nH]c3ccccc23)c(C#N)c(-c2ccccc2)n1,36.1%
7,Cc1ccc(C(=O)C(c2c[nH]c3ccccc23)c2c[nH]c3ccccc23)cc1,0.879% (active)
8,COc1cccc(-c2nc(Nc3ccc(S(N)(=O)=O)cc3)c3ccccc3n2)c1,36.1%
9,CC(=O)c1cccc(NC(=O)CCC(=O)NS(=O)(=O)c2ccc(C)cc2)c1,111%
10,O=C(COc1ccc(NC(=O)Nc2ccc(Cl)c(Cl)c2)cc1)N=Nc1c(O)[nH]c2ccc(Cl)cc12,-46.9% (active)
11,COc1cc(OC)cc(-c2cc3ccc(N(C)C)cc3c(=O)[nH]2)c1,33.8%
12,CC12CC[C@@H]3[C@]4(C)COC(c5cn[nH]c5-c5cccc(Cl)c5)O[C@@H]4CC[C@@]3(C)[C@@H]1CC(C1=CCOC1=O)O2 (stereo not given in full),50.6%
13,COc1ccc2[nH]c(=O)c(CSc3nccc(-c4ccc(OC)c(OC)c4)n3)cc2c1,44.5%
14,Cc1ccc(C(SCCNCc2cc(N(C)C)ccn2)(c2ccccc2)c2ccccc2)cc1,-79.4% (active)
15,O=C(/C=C/Nc1ccc(Cl)cc1)c1ccc2c(c1)Nc1ccccc1S2,54.8%
16,COc1cc2oc(-c3cccc(C(=O)Nc4ccc(Cl)cc4)c3)cc(=O)c2c(OCCNC(=O)[C@H](CCC(=O)OC(C)(C)C)NC(=O)OC(C)(C)C)c1OC,112%
17,Cc1cccc(NC(=O)CN2CCN(c3ncnc4c3cnn4-c3ccccc3)CC2)c1,92%
18,CCCCSc1nc(Nc2ccc(S(N)(=O)=O)cc2)c(C#N)c(-c2cc(OC)c(OC)c(OC)c2)n1,48.6%
19,COc1cc(C2CC(c3cc(OC)c(OC)c(OC)c3)=NN2c2ccccc2)ccc1OCc1ccc(C)cc1 (stereo not given),94.3%
20,CCCCSc1nc(Nc2ccc(S(N)(=O)=O)cc2)c(C#N)c(-c2ccc(Cl)cc2)n1,37.3%

row,Compound,growth
1,C=CC[N+](C)(C)CCn1c2ccccc2c2nc3cc(C)c(C)cc3nc21,94.6%
2,Nc1nnc(-c2c[nH]c3ncc(Br)cc23)c(-c2c[nH]c3ccc(F)cc23)n1,20.9%
3,CC(C)c1sc(NC(=O)c2cc(NC(=O)c3cc(NC(=O)c4nccn4C)cn3C)cn2C)nc1C(=O)NCCCN(C)C,66.6%
4,COc1ccc(C2=NN(c3ccccc3)C(c3ccc(OCc4ccccc4)c(OC)c3)C2)cc1OC (stereo not given),101%
5,CCOP(=O)(OCCCl)c1nc(-c2ccc(C)cc2)oc1NCc1ccccc1 (stereo not given),86.5%
6,O=C(CN1C(=O)/C(=C/c2ccccc2Cl)SC1=S)N1CCOCC1,38.6%
7,Cc1cc(C)n(-c2ccc3nnc(-c4ccccc4)n3n2)n1,103%
8,CC(=O)Nc1ccc(-n2cnc3cc(-c4ccc(O)cc4)ccc32)cc1C(F)(F)F,22.3%
9,Cc1cc2nc3c4ccccc4n(CCNCCN(C)C)c3nc2cc1C,-19.6% (active)
10,S=C(NCCc1ccccc1)Nc1ccc(OCc2nc3ccccc3[nH]2)cc1,107%
11,CN(C)CCn1c2ccccc2c2nc3cc4ccccc4cc3nc21,-58.3% (active)
12,N#Cc1c(NCc2ccccc2)n[nH]c1Nc1ccccc1,62.7%
13,COc1ccc(NC(=O)[C@@H](N)Cc2ccccc2)cc1C(=O)Nc1cccc(C2CC(=O)c3c(cc(OC)c(OC)c3OC)O2)c1 (stereo not given in full),50.9%
14,Cn1cc(-c2nnc(N)nc2-c2c[nH]c3ccc(Br)cc23)c2cc(Br)cnc21,75.1%
15,Nc1nc(C(F)(F)F)cs1,104%
16,COc1cc2c(c(OC)c1OC)C(=O)CC(c1cccc(NC(=O)c3cc(NC(=O)[C@H](C)N)ccc3Cl)c1)O2 (stereo not given in full),18.5%
17,CCCSc1nc(NCCc2c[nH]c3ccccc23)c(C#N)c(-c2ccc(F)cc2)n1,55.7%
18,COc1ccc2[nH]cc(-c3nnc(N)nc3-c3cn(C)c4ncc(Br)cc34)c2c1,87.9%
19,CCOc1ccc(C(=O)NC(=S)Nc2ccc(S(N)(=O)=O)cc2)cc1,104% [100 µM]
20,O=C(c1ccccc1)c1ccc2nc(-c3ccc(F)cc3)[nH]c2c1,28.2%
